Our source for the Potency values is PubChem BioAssay (Tox21).

Assay [1] can be described thus: Nuclear factor erythroid 2-related factor 2/antioxidant responsive element (Nrf2/ARE) small molecule agonists: qHTS cell viability counter screen in human keratinocytes (AID 1919968; active means well fitted curve in the direction sought with a large enough effect in the repeat runs; an effect the other way counts as inactive or inconclusive; further: nearly all actives have a fitted effect of over 55% in size; further: potency means the concentration at half of the fitted maximal effect). Conditions: KeratinoSens HaCaT ARE cells viability, CellTiter-Fluor, 24 h; series mostly up to 92.4 µM. The essentials:
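Cytotoxicity was multiplexed with the Nrf2/ARE luciferase assay in the same wells. Stably transfected HaCaT keratinocytes were treated with test compounds for 23 h at 37 C. Cell viability was then measured by CellTiter-Fluor fluorescence.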

Assay [2] can be described thus: Nuclear factor erythroid 2-related factor 2/antioxidant responsive element (Nrf2/ARE) small molecule agonists: luciferase reporter gene qHTS assay in human keratinocytes (AID 1919969). Further: nearly all actives have a fitted effect of over 35% in size. Further: potency means the concentration at half of the fitted maximal effect. The settings on record: KeratinoSens HaCaT ARE-luciferase, luminescence, 24 h; series mostly up to 92.4 µM.
Assay [3] has as its target Gonadotropin-releasing hormone receptor (Homo sapiens) (UniProt P30968). In words: Human gonadotropin-releasing hormone receptor (GnRHR) small molecule agonists, calcium flux assay in GnRHR-HEK293 cells (AID 1920063). Further: nearly all actives have a fitted effect of over 35% in size. The settings on record: calcium flux fluorescence, agonist mode; series mostly up to 57.6 µM. The essentials:
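Agonist activity was measured as intracellular calcium flux in HEK293 cells engineered to stably express human GnRHR. After dye loading for 1 hour at 37 C, compounds in DMSO were added and fluorescence was followed for 3 minutes.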

In assay [4] the target is KiSS-1 receptor (Homo sapiens) (UniProt Q969F8). In words: Human kisspeptin (KISS1R) small molecule agonists, calcium flux assay in KISS1R-HEK293 cells (AID 1920064; active means well fitted curve in the direction sought with a large enough effect in the repeat runs; an effect the other way counts as inactive or inconclusive). The settings on record: KISS1R-HEK293, calcium flux fluorescence, agonist; series mostly up to 76.8 µM. The essentials: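 Agonist activity is monitored as intracellular calcium rise in engineered HEK293 cells carrying human KISS1R. Cells are dye-loaded for 1 h at 37 C before compound addition, and fluorescence is recorded for 3 min.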
Chain of KiSS-1 receptor (Homo sapiens) (Q969F8 whole entry, looked up): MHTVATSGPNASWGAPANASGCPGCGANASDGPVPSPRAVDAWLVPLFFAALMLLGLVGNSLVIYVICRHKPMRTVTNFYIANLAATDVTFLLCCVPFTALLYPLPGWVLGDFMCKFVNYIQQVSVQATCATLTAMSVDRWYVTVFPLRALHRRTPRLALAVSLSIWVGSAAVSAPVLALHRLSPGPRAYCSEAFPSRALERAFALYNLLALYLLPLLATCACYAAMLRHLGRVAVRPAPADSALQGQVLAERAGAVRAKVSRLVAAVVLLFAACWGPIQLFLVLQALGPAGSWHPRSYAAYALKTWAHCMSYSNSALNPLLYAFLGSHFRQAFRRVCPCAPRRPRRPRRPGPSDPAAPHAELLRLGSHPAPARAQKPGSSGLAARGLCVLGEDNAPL

Assay [5] can be described thus: G protein-coupled receptor (GPCR) small molecule agonists, calcium flux assay: HEK293 wild type cell line counter screen (AID 1920065). Conditions: HEK293 WT calcium flux, fluorescence, agonist mode; series mostly up to 57.6 µM. The essentials: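 Seed cells, incubate 18 h (37 C, 5% CO2); add calcium dye, 1 h at 37 C; pin-transfer compounds, ATP control or DMSO; read fluorescence 480/540 nm each second for 3 min.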

Assay [6] in a line: p53 small molecule agonists, cell-based qHTS assay with human liver microsomes (AID 1963577).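 Further: p53 response element beta-lactamase reporter cells with liver microsomes plus NADPH.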 The settings on record: HCT-116 p53RE-bla with human liver microsomes, ratio, 16 h; series mostly up to 66 µM. The essentials: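 Metabolically competent format: test substances, human liver microsomes and NADPH (both 0.5 mg/mL final) incubated with p53RE-bla cells 16 h at 37 C. Beta-lactamase reporter signal then quantified by fluorescence.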

Assay [7] is described as follows: p53 small molecule agonists, cell-based qHTS assay with rat liver microsomes (AID 1963578). Conditions: HCT-116 p53RE-bla, beta-lactamase ratio, 16 h; series mostly up to 66 µM. The essentials: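 Each plate received p53RE-bla cells, then compound, then rat liver microsomes and NADPH (both 0.5 mg/mL final). Plates were held 16 h at 37 C, and beta-lactamase activity was detected with LiveBLAzer over 2 h.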

Assay [8] in a line: p53 small molecule agonists, cell-based qHTS assay with human liver microsomes: qHTS cell viability counter screen (AID 1963579). Further: nearly all actives have a fitted effect of over 45% in size. The settings on record: p53RE-bla HCT-116 viability, ATP luminescence, 16 h, HLM; series mostly up to 66 µM. The essentials:
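Tox21 library compounds, delivered from DMSO stocks, were tested on p53RE-bla cells together with 0.5 mg/mL human liver microsomes and 0.5 mg/mL NADPH (final) over 16 h at 37 C; CellTiter-Glo luminescence served as the cytotoxicity measure.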

The nature of assay [9]: p53 small molecule agonists, cell-based qHTS assay with rat liver microsomes: qHTS cell viability counter screen (AID 1963580). Further: nearly all actives have a fitted effect of over 45% in size. Conditions: p53RE-bla HCT-116 + rat microsomes, ATP viability, 16 h; series mostly up to 66 µM. The essentials:
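Luminescent ATP readout (CellTiter-Glo, 30 min at room temperature) reports viability of p53RE-bla HCT-116 cells after 16 h at 37 C with test compounds under metabolic activation by rat liver microsomes and NADPH at 0.5 mg/mL final each.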

The nature of assay [10]: p53 small molecule agonists, cell-based qHTS assay: qHTS cell viability counter screen (AID 1963581). Further: nearly all actives have a fitted effect of over 45% in size. Further: potency means the concentration at half of the fitted maximal effect. Conditions: p53RE-bla HCT-116 viability, ATP luminescence, 16 h; series mostly up to 66 µM. The essentials:
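Viability was counter-screened in parallel with the p53 agonist reporter by measuring intracellular ATP luminescence in the same HCT-116 p53RE-bla wells after 16 h compound treatment at 37 C.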

Assay [11] is described as follows: p53 small molecule agonists, cell-based qHTS assay (AID 1963582; active means well fitted activation curve with a large enough effect in the signal ratio in the repeat runs, not every such curve was filed as active; the % refers to the signal ratio). The settings on record: HCT-116 p53RE-bla reporter, beta-lactamase FRET ratio, 16 h; series mostly up to 66 µM. The essentials:
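Cells carrying a p53-responsive bla reporter are treated with test compounds for 16 h at 37 C; beta-lactamase activity is then detected with LiveBLAzer B/G FRET substrate after 2 h at room temperature.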

The target in assay [12] is 5-hydroxytryptamine receptor 2A (Homo sapiens) (UniProt P28223). The assay can be described thus: 5-hydroxytryptamine receptor 2A (HTR2A) small molecule antagonists, cell-based qHTS assay (AID 1963586). Further: nearly all actives have a fitted effect of over 45% in size. The settings on record: HTR2A-CHO cells, DOI-induced calcium flux, fluorescence; series mostly up to 61.5 µM. The essentials: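 CHO cells stably expressing human HTR2A were plated for 18 h at 37 C, then loaded with calcium dye for 1 h. Compounds were preincubated 5 min at room temperature before DOI (4 nM solution) was added. Kinetic fluorescence was read for 3 min.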
Chain of 5-hydroxytryptamine receptor 2A (Homo sapiens) (P28223 whole entry, looked up): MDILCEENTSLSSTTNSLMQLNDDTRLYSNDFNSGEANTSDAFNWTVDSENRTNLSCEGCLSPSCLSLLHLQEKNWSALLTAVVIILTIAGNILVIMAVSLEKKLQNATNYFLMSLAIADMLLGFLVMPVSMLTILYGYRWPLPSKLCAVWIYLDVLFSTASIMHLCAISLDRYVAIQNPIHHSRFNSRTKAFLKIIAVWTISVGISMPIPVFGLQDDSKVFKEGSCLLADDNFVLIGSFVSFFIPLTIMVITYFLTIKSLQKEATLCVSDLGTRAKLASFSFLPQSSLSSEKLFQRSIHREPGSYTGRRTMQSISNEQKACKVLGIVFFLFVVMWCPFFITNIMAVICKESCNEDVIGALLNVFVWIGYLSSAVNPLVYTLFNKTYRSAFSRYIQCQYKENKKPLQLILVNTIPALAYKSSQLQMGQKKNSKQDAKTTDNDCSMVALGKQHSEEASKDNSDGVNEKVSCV

The target is the same in assay [13]. In words: 5-hydroxytryptamine receptor 2A (HTR2A) small molecule agonists, cell-based qHTS assay (AID 1963587). Further: nearly all actives have a fitted effect of over 30% in size. The settings on record: HTR2A-CHO cells, calcium flux fluorescence, agonist mode; series mostly up to 76.8 µM. The essentials: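 HTR2A-CHO cells, plated 18 h at 37 C/5% CO2, dye-loaded 1 h at 37 C; compounds in DMSO added by pin tool (agonist mode). Intracellular calcium flux read as kinetic fluorescence on FDSS over 2 min at 1 s intervals.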

Assay [14] addresses Muscarinic acetylcholine receptor M1 (Homo sapiens) (UniProt P11229). In words: Cholinergic receptor muscarinic 1 (CHRM1) small molecule antagonists, cell-based qHTS assay (AID 1963588). Further: nearly all actives have a fitted effect of over 40% in size. The settings on record: CHRM1-CHO antagonist mode, calcium flux fluorescence; series mostly up to 61.5 µM. The essentials: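 Compounds were tested at 15 concentrations in three independent runs. Dye-loaded CHRM1-CHO cells were exposed 5 min at room temperature before stimulation by acetylcholine added at 50nM. Intracellular calcium was read kinetically on FDSS for 3 min.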

Assay [15] shares this target. The assay can be described thus: Cholinergic receptor muscarinic 1 (CHRM1) small molecule agonists, cell-based qHTS assay (AID 1963589). Further: nearly all actives have a fitted effect of over 35% in size. The settings on record: CHRM1-CHO cells, agonist mode, calcium flux fluorescence; series mostly up to 76.8 µM. The essentials:
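Cells were plated and incubated 18 h at 37 C/5% CO2, loaded with calcium dye for 1 h at 37 C, then treated with compounds in DMSO. Fluorescence was recorded kinetically at 1 sec intervals.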

Assay [16] is described as follows: cAMP Responsive Elements (CRE) small molecule agonists, cell-based qHTS assay (AID 1963590). Conditions: CRE-bla HEK293T, beta-lactamase FRET ratio, 3 h; series mostly up to 92.4 µM. The essentials: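 Cells carrying a CRE-driven beta-lactamase reporter (HEK 293T) are seeded, incubated overnight (18 h), and treated with test compounds for 3 h at 37 C; reporter activity is then detected with a FRET substrate after 2 h at room temperature.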

A short description of assay [17]: cAMP Responsive Elements (CRE) small molecule antagonists, cell-based qHTS assay (AID 1963591; active means well fitted inhibition curve with a large enough effect in the signal ratio in the repeat runs, not every such curve was filed as active; the % refers to the signal ratio). Conditions: CRE-bla HEK293T, beta-lactamase FRET ratio; series mostly up to 92.4 µM. The essentials:
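Cells (CRE-bla HEK 293T, DMEM with 10% dialyzed FBS and 25 mM HEPES) are seeded and incubated 18 h. Compounds are added with NKH477 agonist at 0.25 uM final for 3 h, then FRET substrate for 2 h.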

Assay [18] has as its target D(2) dopamine receptor (Homo sapiens) (UniProt P14416). In words: Dopamine D2 receptor (DRD2) small molecule agonists, cell-based qHTS assay (AID 1963594). Further: nearly all actives have a fitted effect of over 35% in size. The settings on record: HEK293-DRD2 cAMP HTRF, agonist mode, 30 min; series mostly up to 92.4 µM. The essentials: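 HEK293 cells stably expressing DRD2 were cultured 24 h at 37 C, then given Ro20-1724 (0.1 mM final) and compounds for 10 min at room temperature. NKH477 (200nM) was then added for 30 min. cAMP was read by HTRF.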

Assay [19] shares this target. In words: Dopamine D2 receptor (DRD2) small molecule antagonists, cell-based qHTS assay (AID 1963595; active means well fitted inhibition curve with a large enough effect in the signal ratio in the repeat runs, with a control signal flat; the % refers to the signal ratio). Conditions: HEK293-DRD2 cAMP HTRF antagonist mode; series mostly up to 92.4 µM. The essentials:
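HEK293 cells stably expressing DRD2 were preincubated with 0.1 mM Ro20-1724, then with compound for 10 min at room temperature. Cells were stimulated with 200 nM NKH477 plus 12 nM quinpirole for 30 min, and cAMP was read by HTRF.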

Assay [20] has as its target Beta-2 adrenergic receptor (Homo sapiens) (UniProt P07550). In words: Adrenergic beta2 receptor (ADRB2) small molecule antagonists, cell-based qHTS assay (AID 1963592). Further: nearly all actives have a fitted effect of over 50% in size. The settings on record: CHO-ADRB2 cells, isoproterenol-stimulated cAMP HTRF ratio, 0.5 h; series mostly up to 92.4 µM. The essentials:
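Assay format: CHO-ADRB2 cells, 18-20hr seeding at 37C/5% CO2, then compound plus 1nM isoproterenol agonist mix for 0.5hr RT. Homogeneous time-resolved fluorescence cAMP detection after 1hr, expressed as 665/615 nm ratio.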

Where “and” joins values, the source holds several entries; their conditions need not be identical. Equal values may be shown once. Inconclusive results are not listed. The source holds several records for some structures; these can differ, active in one and inactive in another. Calls of active or inactive are those of the source. Unless noted, the call rests on the fitted dose curve.

Chain of Muscarinic acetylcholine receptor M1 (Homo sapiens) (P11229 whole entry, looked up): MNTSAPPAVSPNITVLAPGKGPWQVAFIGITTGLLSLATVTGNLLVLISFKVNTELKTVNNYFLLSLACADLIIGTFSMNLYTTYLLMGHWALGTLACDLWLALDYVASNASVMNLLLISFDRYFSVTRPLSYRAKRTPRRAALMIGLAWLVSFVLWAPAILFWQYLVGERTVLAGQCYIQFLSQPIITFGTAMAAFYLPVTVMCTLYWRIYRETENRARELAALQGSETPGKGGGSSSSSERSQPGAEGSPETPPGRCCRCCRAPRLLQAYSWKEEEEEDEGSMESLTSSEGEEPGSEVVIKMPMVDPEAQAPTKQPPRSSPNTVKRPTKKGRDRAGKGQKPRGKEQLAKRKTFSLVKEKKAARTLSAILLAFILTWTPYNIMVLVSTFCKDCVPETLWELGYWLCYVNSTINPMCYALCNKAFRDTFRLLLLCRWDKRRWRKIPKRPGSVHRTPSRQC
Chain of Gonadotropin-releasing hormone receptor (Homo sapiens) (P30968 whole entry, looked up): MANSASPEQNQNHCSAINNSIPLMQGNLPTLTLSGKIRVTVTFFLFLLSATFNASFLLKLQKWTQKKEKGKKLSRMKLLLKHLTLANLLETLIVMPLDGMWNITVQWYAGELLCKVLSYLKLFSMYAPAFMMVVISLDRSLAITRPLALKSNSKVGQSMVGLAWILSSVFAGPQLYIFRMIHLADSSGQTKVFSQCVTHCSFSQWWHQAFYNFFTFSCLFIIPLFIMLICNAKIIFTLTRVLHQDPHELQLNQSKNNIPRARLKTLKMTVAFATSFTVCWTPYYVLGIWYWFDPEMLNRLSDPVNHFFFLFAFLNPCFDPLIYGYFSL
Chain of D(2) dopamine receptor (Homo sapiens) (P14416 whole entry, looked up): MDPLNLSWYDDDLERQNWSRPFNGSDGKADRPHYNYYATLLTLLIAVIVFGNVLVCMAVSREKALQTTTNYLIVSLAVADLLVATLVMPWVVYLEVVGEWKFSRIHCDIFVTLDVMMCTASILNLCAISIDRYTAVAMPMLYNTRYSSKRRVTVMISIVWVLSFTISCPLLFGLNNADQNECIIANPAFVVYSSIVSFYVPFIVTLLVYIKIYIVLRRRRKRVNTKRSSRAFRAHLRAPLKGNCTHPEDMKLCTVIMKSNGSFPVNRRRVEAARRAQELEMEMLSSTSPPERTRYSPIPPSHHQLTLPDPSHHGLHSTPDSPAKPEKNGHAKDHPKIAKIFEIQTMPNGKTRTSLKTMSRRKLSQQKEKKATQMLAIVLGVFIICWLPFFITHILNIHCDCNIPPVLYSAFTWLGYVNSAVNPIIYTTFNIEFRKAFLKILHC
Chain of Beta-2 adrenergic receptor (Homo sapiens) (P07550 whole entry, looked up): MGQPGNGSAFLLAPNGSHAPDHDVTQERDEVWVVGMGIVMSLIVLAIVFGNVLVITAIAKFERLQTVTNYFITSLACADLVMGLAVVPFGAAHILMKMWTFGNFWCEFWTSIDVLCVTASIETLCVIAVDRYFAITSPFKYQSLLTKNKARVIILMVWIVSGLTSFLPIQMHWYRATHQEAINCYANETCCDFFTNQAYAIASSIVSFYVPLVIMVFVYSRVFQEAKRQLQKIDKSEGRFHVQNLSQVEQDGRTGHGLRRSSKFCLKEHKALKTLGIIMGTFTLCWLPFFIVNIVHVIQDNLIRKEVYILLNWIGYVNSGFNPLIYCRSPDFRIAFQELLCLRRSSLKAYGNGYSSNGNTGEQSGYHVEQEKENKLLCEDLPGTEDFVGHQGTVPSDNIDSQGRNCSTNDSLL

Take `Cc1cccc(N)n1`: the Potency result in assay [1], in assay [2], in [3], in assay [4], in assay [5] and in assay [6] was “inactive” throughout. Also, the Potency entry in [7], in assay [8], in [9], in [10], in [11] and in assay [12] was “inactive” in each case. Also, the Potency result in assay [13], in [14], in [15], in assay [16], in assay [17] and in assay [18] was “inactive” throughout. Besides, the Potency entry in assay [19] was “inactive”.
Regarding `CCCCCCCCCCC`, the Potency result in assay [1], in assay [2], in assay [3], in assay [4], in assay [5] and in [6] was “inactive” throughout. The Potency entry in [7], in assay [8], in assay [9], in assay [10], in assay [11] and in [12] was “inactive” each time. Moreover, the Potency result in assay [13], in assay [14], in assay [15], in assay [16], in assay [20] and in assay [18] was “inactive” throughout. In addition, in assay [19], the Potency result was “inactive”.
For `Nc1ccc(N=Nc2ccccc2)c(N)n1`, the Potency was 30.8 µM (active) in [1]; 1.73 µM (active) and 2.73 µM (active) and 2.37 µM (active) in assay [2]. For the same molecule, the Potency result in assay [3], in [4], in [5], in [6], in assay [7] and in assay [8] was “inactive” throughout. For the same molecule, the Potency entry in assay [9], in assay [10], in assay [11], in assay [12], in assay [13] and in [14] was “inactive” each time. Further, the Potency entry in assay [15], in assay [16], in [18] and in assay [19] was “inactive” throughout.
Take `FC(F)(F)C(F)(F)C(F)(F)C(F)(F)C(F)(F)C(F)(F)CCI`: the Potency result in [1], in assay [2], in [3], in assay [4], in assay [5] and in assay [6] was “inactive” each time. The Potency entry in [7], in [8], in [9], in assay [10], in assay [11] and in [12] was “inactive” in each case. In addition, the Potency entry in assay [13], in [14], in assay [15], in [17], in [20] and in assay [19] was “inactive” throughout.
Turning to `CN1C(CCl)Nc2cc(Cl)c(S(N)(=O)=O)cc2S1(=O)=O` (stereo not given), the Potency entry in assay [1], in assay [2], in assay [3], in [4], in assay [5] and in assay [6] was “inactive” each time. The Potency result in assay [7], in assay [8], in [9], in assay [10], in [11] and in assay [12] was “inactive” throughout. For the same molecule, the Potency result in assay [13], in [14], in assay [15], in [16], in assay [20] and in assay [18] was “inactive” in each case. Moreover, the Potency entry in assay [19] was “inactive”.
For `CC1=CC(=O)c2ccccc2C1=O`, the Potency was 27.3 µM (active) and 26.6 µM (active) in assay [1]; 13.3 µM (active) in assay [2]; 40.8 µM (active) and inactive in [10]. The Potency entry in assay [3], in assay [4], in [5], in [6], in [7] and in [8] was “inactive” in each case. Further, the Potency result in assay [9], in [11], in assay [12], in [13], in [14] and in assay [15] was “inactive” throughout. Moreover, the Potency entry in [17], in assay [20], in [18] and in assay [19] was “inactive” in each case.
Take `CCCCCCCCCCCC(=O)OC[C@@H](O)[C@H]1OC[C@H](OCCO)[C@H]1OCCO`: the Potency result in assay [1], in [3], in [4], in [5], in assay [6] and in assay [7] was “inactive” in each case. Moreover, the Potency result in [8], in assay [9], in [10], in [11], in assay [12] and in [13] was “inactive” each time. Also, the Potency entry in assay [14], in assay [15], in assay [17], in assay [20] and in assay [19] was “inactive” throughout. Besides, the Potency in assay [2] is 23.7 µM (active).
